Bioassay records deposited in PubChem by National Center for Advancing Translational Sciences (NCATS).
SMN2 splice enh – qHTS Assay for Enhancers of SMN2 Splice Variant Expression; HEK293 SMN2-luciferase splicing reporter, luminescence, 30-36 h; Potency, µM (series often up to 46.1 µM), inactives show at the top dose activity change, positive = activation, actives largely listed as activators; actives 2.8% (n = 210,000); further: % of control where 0% means no effect; nearly all actives have a fitted effect of over 55% in size
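qHTS luciferase splicing reporter: luminescence rises when SMN2 exon 7 is included in transfected HEK293 cells. Compound exposure lasted 30-36 h at 37C, with 4.5 mM final sodium butyrate as control, followed by a ONE-Glo read.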
NPC1 promoter act – qHTS Assay for NPC1 Promoter Activators | Huh7 NPC1 promoter luciferase reporter, 24 h | Potency, µM (top dose mostly 9.22 µM), for the others: at the highest dose activation, usual class: activators | actives 2.4% (n = 320,000); further: % of control where 0% means no effect; nearly all actives have a fitted effect of over 60% in size
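Cells: Huh7 expressing luciferase under the NPC1 promoter, 1500/well. Seeded 2 h, compound added, incubated 24 h at 37 °C. Luciferase reagent, 10 min ambient, then luminescence.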
ELG1 genotoxic – qHTS screen for small molecules that induce genotoxicity in human embryonic kidney (HEK293T) cells expressing luciferase-tagged ELG1; AID 504466, 2011; Potency, µM (highest dose often 46 µM), without a hit: at the top dose activity change, positive = activation, usual class: activators; actives 1.3% (n = 330,000); HEK293T ELG1-luciferase reporter, luminescence, 16 h; further: % of control where 0% means no effect; nearly all actives have a fitted effect of over 60% in size
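HEK293T cells expressing luciferase-tagged ELG1 were treated with compound or DMSO for 16 hr at 37°C. Luciferase activity was then read after 30 min with ONE-Glo at room temperature; rising signal flags genetic stress.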
FLuc counter – qHTS profiling assay for firefly luciferase inhibitor/activator using purifed enzyme and Km concentrations of substrates (counterscreen for miR-21 project); Luciferin 4-monooxygenase (Photinus pyralis), P08659; purified FLuc, Km substrates, luminescence inhibition; Potency, µM (doses to about 57.5 µM), inactives show top-dose activity change, negative = inhibition, hits mostly inhibitors; actives 6.9% (n = 360,000); AID 588342, 2011;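 further: plate controls were vehicle for no effect and reference inhibitor for full effect; nearly all actives have a fitted effect of over 55% in size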
Target sequence (P08659 whole entry, looked up): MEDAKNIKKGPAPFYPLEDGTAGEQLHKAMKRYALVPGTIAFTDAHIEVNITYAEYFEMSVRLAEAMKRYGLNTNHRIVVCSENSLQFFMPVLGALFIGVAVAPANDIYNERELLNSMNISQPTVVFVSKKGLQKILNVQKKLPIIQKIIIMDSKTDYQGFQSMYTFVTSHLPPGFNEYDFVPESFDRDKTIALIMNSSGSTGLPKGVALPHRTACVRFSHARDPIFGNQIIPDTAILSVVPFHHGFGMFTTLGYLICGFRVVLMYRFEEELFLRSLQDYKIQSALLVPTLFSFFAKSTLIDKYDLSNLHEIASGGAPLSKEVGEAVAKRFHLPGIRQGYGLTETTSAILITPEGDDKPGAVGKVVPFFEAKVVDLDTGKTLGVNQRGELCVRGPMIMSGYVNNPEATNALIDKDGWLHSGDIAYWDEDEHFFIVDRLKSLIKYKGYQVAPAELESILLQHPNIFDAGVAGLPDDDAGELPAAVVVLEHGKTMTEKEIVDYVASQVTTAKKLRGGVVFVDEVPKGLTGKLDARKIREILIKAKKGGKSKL
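Purified P. pyralis luciferase, 10 nM final, with Km-level 10 uM D-luciferin and 10 uM ATP in 50 mM Tris acetate pH 7.5, 10 mM Mg acetate, 0.01% Tween-20, 0.05% BSA; 6-point qHTS titration about 60 µM downward; luminescence read.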
Rab9 promoter act – qHTS Assay for Rab9 Promoter Activators; Huh7 Rab9 promoter-luciferase reporter, luminescence, 24 h; Potency, µM (highest dose often 9.22 µM), without a hit: top-dose activation, negative = inhibition, usual class: activators; actives 2.8% (n = 320,000); AID 485297, 2010; further: % of control where 0% means no effect; nearly all actives have a fitted effect of over 60% in size
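Rab9 promoter-driven luciferase in stably transfected Huh7 cells; 1500 cells/well rested 2 h, exposed to compound in DMSO for 24 h at 37 °C, 5% CO2. Luminescence read 10 min after adding luciferase reagent at ambient temperature.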
* marks the source's active call; other numbers are inactive results; ? = inconclusive; / = not tested or not shown; [ ] = another dose, or the depositor's remark. Shown are actives, neighbours in structure and some others; about 7.4% of the full set was active somewhere. The call rests on the fitted dose curve; in most records, active means well fitted curve in the direction sought with a large enough effect; inconclusive means small, poorly fitted or top-dose-only effect, or another doubt; inactive means no such curve, though single readings can be large; an effect the other way counts as inactive or inconclusive. Potency means the concentration at half of the fitted maximal effect.

SMILES	SMN2 splice enh	NPC1 promoter act	ELG1 genotoxic	FLuc counter	Rab9 promoter act
CCN(CC)c1ccc2cc(-c3nc(-c4ccccc4)no3)c(=O)oc2c1	/	/	/	6.01µM*	/
Cc1occc1C(=O)N/N=C/c1ccc(Br)s1	/	?	?	15.1µM*	2.82µM*
Cc1nc([N+](=O)[O-])c(C(=O)OCc2cccc(Br)c2)n1C	0.1%	-1.0%	12.0%	-0.4%	0.6%
c1ccc(CSc2ccc(-c3ccccn3)nn2)cc1	0.794µM*	0.794µM*	2.31µM*	4.78µM*	2.24µM*
Cc1ccc(C(=O)Nc2ccc(Cl)c(-c3nc4ncccc4o3)c2)c(C)c1	?	/	/	2.69µM*	/
C=CCSc1cc(C)nc2c(-c3ccccc3)c(C)nn12	/	-3.6%	2.7%	12µM*	1.6%
Cc1ccc(SCCC(=O)N2CCC(C)CC2)cc1	?	4.47µM*	?	13.5µM*	3.55µM*
Nc1ccc(C(=O)N/N=C\c2ccc(OC(=O)c3ccccc3Cl)cc2)cc1	/	-2.9%	4.5%	?	2.4%
Nc1nc2c(c(=O)[nH]1)N(C=O)[C@H](CNc1ccc(C(=O)N[C@@H](CCC(=O)O)C(=O)O)cc1)CN2	-5.1%[20.6 µM]	/	/	/	/
COc1ccccc1NC(=O)Nc1ccc2c(c1)OCCO2	?	18.9%	11.8%	12µM*	24.4%
Cc1ccc(NC(=O)COc2ccccc2)cc1Cl	/	-5.1%	15.4%	?	-0.1%
CCc1ccccc1NC(=O)CCc1c(C)nn(-c2ccc(N3CCOCC3)nn2)c1C	/	-1.2%	-0.2%	1.0%	0.0%
Cc1cccc(N(C(=O)CNC(=O)c2ccco2)C(C(=O)NCC2CCCO2)c2ccccc2)c1 (centres undefined)	/	-2.3%	-10.9%	-0.1%	-2.9%
Cc1cnc(C(=O)OCC(=O)NC23CC4CC(CC(C4)C2)C3)cn1	8.4%	-1.7%	1.9%	-2.7%	0.5%
Cc1c(-c2nc(N)nc(Nc3ccccc3F)n2)oc2ccccc12	11.2µM*	1.58µM*	3.98µM*	3.01µM*	0.891µM*
CC(C)Oc1cccc(-c2cc(C(=O)N3CCN(S(C)(=O)=O)CC3)c3ccccc3n2)c1	?	20.4%	-15.1%	3.01µM*	24.7%
C1OCOCO1	1.9%	/	/	/	/
O=C(Nc1cc(C(F)(F)F)ccc1N1CCOCC1)C1Cc2ccccc2CN1C(=O)c1ccco1 (centres undefined)	-8.5%	-2.4%	-7.9%	-5.3%	2.3%
CC(=O)c1ccc(NC(=O)CSc2nc(N3CCOCC3)nc(N3CCOCC3)n2)cc1	/	27.8%	18.3µM*	-16.8%	24.5%
O=Cc1ccc(N2CCCC2)c([N+](=O)[O-])c1	-2.6%	-2.8%	0.8%	-2.3%	-3.3%
CCOc1ccc(-c2c(C(=O)N/N=C/c3cccnc3)nnn2-c2nonc2N)cc1	/	1.1%	0.5%	3.0%	-2.7%
C=C(C)CN=C1NN=C(c2cc(C)n(-c3ccc(C)cc3)c2C)CS1	?	?	0.2%	8.49µM*	?
O=C(O)c1ccc(/C=N/Nc2ccc(Cl)nn2)cc1	/	5.9%	0.4%	-19.0%	4.4%
Cc1ccc2[nH]cc(CCNC(=O)c3ccc4c(c3)OCO4)c2c1	/	10.7%	-6.3%	?	-3.2%
Cc1ccc(CNC(=O)c2ccc(CN3CC(=O)N4CCCCC4C3=O)cc2)cc1 (centres undefined)	/	/	/	4.1%	/
SMILES	SMN2 splice enh	NPC1 promoter act	ELG1 genotoxic	FLuc counter	Rab9 promoter act
O=C(Nc1ccc2c(c1)OCO2)c1ccc(Cl)s1	7.08µM*	2.24µM*	2.59µM*	4.26µM*	2µM*
Cc1cc(C)n(-c2nnc(NC34CC5CC(CC(C5)C3)C4)nn2)n1	11.2µM*	2µM*	?	2.39µM*	3.55µM*
COC(=O)c1ccc(CSC2=NCCS2)cc1	17.8µM*	?	?	?	?
Cc1c(NC(=O)Nc2ccc3c(c2)OCO3)cccc1[N+](=O)[O-]	/	3.16µM*	14.1%	?	?
CCc1ccc(CNC(=O)C(=O)NCC2CCCO2)cc1 (centres undefined)	/	-0.7%	3.4%	-1.4%	-7.4%
Cc1ccnn1Cc1cc(C(=O)O)c2ccccc2n1	-6.0%	-1.0%	-4.2%	5.1%	-0.7%
c1ccc2nc(SCc3cn4ccccc4n3)cnc2c1	?	?	1.5%	?	?
COc1cccc(NC(=O)c2ccc3c(c2)OCO3)c1	/	0.501µM*	6.51µM*	2.69µM*	0.447µM*
O=C(O)c1cccc(NC(=S)NC(=O)c2ccncc2)c1	8.0%	-0.7%	4.3%	?	2.0%
COc1ccccc1C(=O)NCCC(=O)NC1CCC(C)CC1 (centres undefined)	/	?	?	13.5µM*	3.98µM*
O=C(Nc1ncccc1O)c1ccc2ccccc2c1	/	-2.7%	-7.2%	1.4%	-6.9%
Cc1ccc(Nc2nc(C)cs2)cc1	8.91µM*	?	20.6µM*	13.5µM*	?
O=C(O)c1cc(O)c2c(c1)[C@H]([C@H]1c3cc(C(=O)O)cc(O)c3C(=O)c3c(O[C@@H]4OC(CO)C(O)C(O)C4O)cccc31)c1cccc(O[C@@H]3OC(CO)C(O)C(O)C3O)c1C2=O (some centres undefined)	-17.0%	/	/	/	/
CCOc1ccccc1NC(=O)c1nnn(CC(=O)Nc2ccc3c(c2)OCO3)c1N	/	-1.7%	2.7%	-18.4%	-4.3%
Cc1oc2c(c(C)cc3oc(=O)c(CC(=O)NCCc4ccccc4)c(C)c32)c1C	5.5%	/	/	-6.2%	/
O=C(c1cc(-c2ccccc2)on1)N1CCCCCC1	/	1.41µM*	2.31µM*	9.53µM*	3.55µM*
CCC(C)c1ccc(OCC(=O)Nc2ccc(CN3CCOCC3)cc2)cc1 (centres undefined)	/	-2.1%	-10.1%	?	-5.2%
Cc1cccc(N=C2NC(=O)/C(=C/c3cccs3)S2)c1	13.0%	7.9%	-0.6%	?	-2.2%
CCCc1cc(=O)[nH]c(N/N=C/C=C\c2ccccc2)n1	-15.7%	-1.7%	-5.4%	-15.4%	6.8%
O=[N+]([O-])c1ccc(CSc2ccc(S(=O)(=O)N3CCCCCC3)cn2)cc1	/	-3.5%	-2.1%	-1.8%	0.0%
COc1cc2[nH]c(C(=O)N3CCc4ccccc43)cc2c(OC)c1OC	/	23.9%	?	16.9µM*	?
COc1ccccc1C(=O)Nc1c(C(=O)Nc2ccccc2F)oc2ccccc12	-1.7%	/	/	-6.3%	/
NC(=O)c1ccc(NC(=O)COC(=O)/C=C/c2ccc3c(c2)OCO3)cc1	/	2.2%	7.2%	12µM*	3.3%
Cc1cc(C2=NNC(=NCCc3ccccc3)SC2)c(C)n1CC1CCCO1 (centres undefined)	-37.1%	29.7%	8.1%	15.1µM*	?
Cc1ccc(CNC(=O)COC(=O)c2ccc(Br)o2)cc1	/	-0.8%	2.8%	/	0.7%
Clc1nccnc1N/N=C/c1ccc(Br)cc1	/	2µM*	?	9.53µM*	2µM*
COc1ccc2c(C)c(CCC(=O)NCCc3ccc(Cl)cc3)c(=O)oc2c1	-13.6%	/	/	-15.6%	/
CC(C)n1cc(/C=N/NC(=O)COc2cccc3cccnc23)c2ccccc21	/	-0.5%	-5.3%	2.69µM*	0.5%
